Assay results taken from PubChem BioAssay AID1458 (National Center for Advancing Translational Sciences (NCATS), 2008).
Out of some 210,000 compounds screened, about 5,900 (2.8%) were called active. Another 5% or so got no clear call; they are omitted. Calls come from the whole dose curve; as a rule, active = well fitted activation curve with a large enough effect; inconclusive = small, poorly fitted or top-dose-only effect; inactive = no such curve, though single readings can be large or run the other way. Many of the other results were omitted from the sample, so actives are more common in it than they were.

Assay: qHTS Assay for Enhancers of SMN2 Splice Variant Expression; note: nearly all actives have a fitted effect of over 55% in size; for activity change, positive = activation: % of control where 0% means no effect
Details: HEK293 SMN2-luciferase splicing reporter, luminescence, 30-36 h; series mostly up to 46.1 µM; activity change, positive = activation: at the top concentration
Summary of the method: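 qHTS luciferase splicing reporter: luminescence rises when SMN2 exon 7 is included in transfected HEK293 cells. Compound exposure lasted 30-36 h at 37C, with 4.5 mM final sodium butyrate as control, followed by a ONE-Glo read.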
Potency is the fitted concentration of half-maximal effect.

SMILES	activity change, positive = activation	Potency
CCC1CCCCN1S(=O)(=O)c1ccc(NC(=O)c2cc(=O)c3ccccc3o2)cc1 (stereo unspecified)	17% (inactive)	
Cc1cccc(NC(=O)CSc2nnc(CNC(=O)c3cccc(C)c3)n2-c2ccccc2)c1	-32.5% (inactive)	
O=C(Nc1ccc(Br)cc1)c1cc2nc(-c3ccccc3)cc(-c3ccccc3)n2n1	8.42% (inactive)	
O=C(NC1=NCCS1)c1ccc(Cl)s1		15.8 µM (active)
Cc1cccc(OCC(O)Cn2c(=N)n(CCN3CCOCC3)c3ccccc32)c1 (stereo unspecified)	-2.16% (inactive)	
COc1ccc(C(=O)NC(=S)Nc2ccc(Cl)cn2)cc1OC	-0.559% (inactive)	
O=C(O)c1cccc(N=NN2CCCCCC2)c1		0.631 µM (active)
COc1cc(OC)cc(-c2nc(=S)n3ccsc3n2)c1	3.14% (inactive)	
Cc1ccc(-c2noc(CC(c3ccccc3)c3ccccc3)n2)cc1	-73.8% (inactive)	
NC(=O)c1ccccc1NC(=O)c1ccccc1F	10.5% (inactive)	
Cc1cccc(NC(=O)c2ccccc2NC(=O)C(C)(C)C)n1	-6.31% (inactive)	
Cc1cc(C)c2nc(NC(=O)c3ccc4c(c3)OCO4)sc2c1	3.44% (inactive)	
CCOC(=O)c1cn(Cc2cccc(C)c2)nn1	0.18% (inactive)	
Cc1cc(C)nc(NS(=O)(=O)c2ccc(NC(=O)c3cc(=O)c4ccc(C)c(C)c4o3)cc2)n1	2.53% (inactive)	
CCOC(=O)c1ccc(NC(=O)C2CC(=O)NC(=Nc3ccc(C)c(C)c3)S2)cc1 (stereo unspecified)	-9.52% (inactive)	
CCOc1ccc(/C=C(\C#N)c2nc3ccccc3c(=O)[nH]2)cc1OC	6.78% (inactive)	
CCCCOc1ccc(C(=O)N2CC(=O)Nc3ccc(Br)cc3C2c2ccc(F)cc2)cc1 (stereo unspecified)	-19% (inactive)	
CCOc1ccc(CNC(=O)c2cccc(Nc3nc4ccccc4n4nnnc34)c2)cc1OC	-3.76% (inactive)	
CCNC(=O)CSc1nc(-c2ccccc2)cs1	16.8% (inactive)	
Cc1ccc(C)c(Cn2c(CCCNC(=O)C3CCCCC3)nc3ccccc32)c1	-1.77% (inactive)	
O=C(Nc1nnc(CCc2ccccc2)s1)C1CCCO1 (stereo unspecified)	49.4% (inactive)	
O=C(O)c1ccc(N/N=C/c2cn(-c3ccccc3)nc2-c2cccs2)cc1		7.94 µM (active)

SMILES	activity change, positive = activation	Potency
COC(=O)c1ccccc1NC(=O)Cn1c(=O)n(-c2cccc(C(F)(F)F)c2)c(=O)c2c(C)c(C)sc21	1.12% (inactive)	
Cc1cc(C)cc(OCC(=O)Nc2ccc(S(=O)(=O)Nc3ccccn3)cc2)c1	-4.75% (inactive)	
CCOC(=O)c1ccc(NC(=O)Cn2c(=O)n(-c3ccc(C)cc3)c(=O)c3c2cnn3C)cc1	-2.66% (inactive)	
N#Cc1ccccc1NC(=O)c1cccc(COc2ccc(Cl)cc2Cl)c1		0.794 µM (active)
Cc1ccc(NC(=O)CN2c3ccccc3S(=O)(=O)c3ccccc32)cc1F	-8.12% (inactive)	
Cc1cc(C)cc(NC(=O)Cn2c(=O)c3ccccc3n3nncc23)c1	7.67% (inactive)	
COc1ccccc1Cc1nc(-c2ccc(C)cc2)no1	-16.6% (inactive)	
O=C(NC1CCCC1)c1ccc(Br)s1	-8.19% (inactive)	
CCCCOc1ccc(C(=O)NCc2ccco2)cc1	-27% (inactive)	
Cc1ccc(SCCC(=O)Nc2cc(C)on2)cc1	-16.2% (inactive)	
CCOC(=O)c1nn(-c2cccc(C)c2)cc1C(=O)c1ccccc1		10 µM (active)
CCOCCCNC(=O)c1c(NC(=O)Cc2coc3c(C)c(C)ccc23)sc2c1CCC2	1.11% (inactive)	
COc1ccc(NC(=O)C2CCCN(S(=O)(=O)c3c(C)[nH]c(=O)[nH]c3=O)C2)c(OC)c1 (stereo unspecified)	7.41% (inactive)	
NC1=NC(c2cc(F)cc(F)c2)n2c(nc3ccccc32)N1 (stereo unspecified)	2.06% (inactive)	
COc1cc2[nH]c(=O)n(Cc3ccc(C(=O)NCc4ccc(C)cc4)cc3)c(=O)c2cc1OC	12.5% (inactive)	
COc1ccc(-n2nc(C(=O)NCCc3ccc(Cl)cc3)c3c4ccccc4n(C)c3c2=O)cc1Cl	-6.22% (inactive)	
N#CC(=C1CCCC1)c1nc(-c2ccc(Cl)cc2)cs1	37.8% (inactive)	
Cn1c2ccccc2c(=O)c2c(=O)n(Cc3ccco3)c(COc3ccccc3)nc21		35.5 µM (active)
CCCC(=O)Nc1cccc(-c2cn3ccsc3n2)c1	5.02% (inactive)	
Cc1ccc2nc(-c3ccc(NC(=O)CN(C)S(=O)(=O)c4ccccc4)cc3)sc2c1		1 µM (active)
O=C(CNC(=O)C(c1ccccc1)c1ccccc1)N/N=C\c1ccc2c(c1)OCO2	6.3% (inactive)	
CCOC(=O)N1CCC(NC(=O)c2ccc3nc(N4CCOCC4)sc3c2)CC1	-24.2% (inactive)	

SMILES	activity change, positive = activation	Potency
O=C(Nc1nncs1)c1ccccc1NS(=O)(=O)c1cccs1	-4.37% (inactive)	
Cc1ccc(-c2cc(-c3coc4ccccc4c3=O)c3c(n2)-c2cc(Cl)ccc2OC3)cc1	-0.83% (inactive)	
N#Cc1ccc(CSc2nnc3ccccn23)cc1	18.2% (inactive)	
Cc1ccc(Nc2nnc(SCc3ccccc3)s2)cc1		14.1 µM (active)
COc1cccc(-c2nnc(SCC(=O)N3CCC(C)CC3)o2)c1	9.23% (inactive)	
O=C(CSc1nnc(Nc2ccccc2)s1)Nc1cccnc1Cl	5.82% (inactive)	
COc1cccc2sc(Nc3nc(C)c(C(C)=O)s3)nc12		7.94 µM (active)
COc1cccc(CNC(=O)CCC(=O)N2CC3CCCN3c3ccccc32)c1 (stereo unspecified)	5.39% (inactive)	
CC(=O)Nc1ccc(NC(=O)CSc2nnc3c4cc(Br)ccc4n(C)c3n2)cc1	3.66% (inactive)	
COc1ccc(-c2nc(CN3CCC(C(=O)NCCN(CC(C)C)CC(C)C)CC3)c(C)o2)cc1OC	28.4% (inactive)	
COc1cccc(-c2nc3cc(C)ccc3o2)c1		11.2 µM (active)
COc1ccc(-c2csc(NC(=O)CCCc3cccs3)n2)cc1	-8.51% (inactive)	
CCOc1ccc(-c2cc(C)n3nc(C(=O)Nc4ccc(C)c(C)c4)cc3n2)cc1	1.94% (inactive)	
Cc1cccc(NC(=O)C2CCCN2S(=O)(=O)c2cccc3nsnc23)c1C (stereo unspecified)	-4.32% (inactive)	
O=C(Cn1cc(C(=O)c2cccs2)c2ccccc21)NCc1cccs1	25.6% (inactive)	
COc1ccc(-c2noc(CSc3nc4ccc(C)cc4[nH]3)n2)cc1	-46.7% (inactive)	
CC(C)=CCN1CCC2(CCc3ccccc32)CC1	-7.89% (inactive)	
COc1ccc(-n2c(C)cc(C(=O)CSc3nnc(-c4cccs4)o3)c2C)cc1	-65.5% (inactive)	
CCCCCn1c(=O)[nH]c2cc(C(=O)Nc3cc(C)cc(C)c3)ccc2c1=O	-0.402% (inactive)	
CCCc1cc(=O)n2[nH]c(NCc3ccc(CC)cc3)nc2n1	5.2% (inactive)	
CCc1ccc(NC(=O)N2CCN(c3ccccc3)CC2)cc1	1.4% (inactive)	
CCCn1c(C)cc(/C=C(\C#N)C(=O)OCC(=O)Nc2cc(OC)c(OC)c(OC)c2)c1C		14.1 µM (active)
